Compound activity from PubChem.
Compounds with a hit are over-represented: about 3.7% of the library has one in this group of screens.
TGFb inhibitor: qHTS for Inhibitors of TGF-b | AID 588855, 2011 | 410,000 compounds, 1.2% hits | HepG2 CAGA-GFP TGF-b/SMAD3 reporter, GFP fluorescence, 18 h; TGF-beta stimulated, 500 pg/mL final | Potency, µM (highest dose often 46.1 µM), usual class: inhibitors; also: nearly all actives have a fitted effect of over 65% in size
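Using HEPG2 CAGA-GFP reporter cells at 1000 cells/well, we pinned test compounds, stimulated with recombinant TGF-beta (500 pg/mL final) and measured total well GFP after 18 h.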
HepG2 viability: qHTS for Inhibitors of TGF-b: Cytotox Counterscreen; 410,000 compounds, 0.76% hits; Potency, µM (highest dose often 46.1 µM), actives largely listed as cytotoxic; HepG2 CAGA-GFP viability, ATP luminescence, 18 h; AID 588856, 2011
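HepG2 CAGA-GFP cells (1000/well, DMEM with 1% FBS) received compound, then TGF-beta at 500 pg/mL final, and were incubated 18 hours at 37 degrees C. Viability was read by CellTiter-Glo luminescence. Media-only wells were set as complete cell-killing and DMSO as no toxicity.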
GLP1R ag: qHTS of GLP-1 Receptor Agonists | Glucagon-like peptide 1 receptor (Homo sapiens), P43220 | HEK293 GLP-1R CRE-luciferase, luminescence, 4-6 h; cells express a hypersensitive GLP-1R form | Potency, µM (series often up to 45.6 µM), most hits filed as activators | 380,000 compounds, 0.007% hits
Target sequence (P43220 whole entry, looked up): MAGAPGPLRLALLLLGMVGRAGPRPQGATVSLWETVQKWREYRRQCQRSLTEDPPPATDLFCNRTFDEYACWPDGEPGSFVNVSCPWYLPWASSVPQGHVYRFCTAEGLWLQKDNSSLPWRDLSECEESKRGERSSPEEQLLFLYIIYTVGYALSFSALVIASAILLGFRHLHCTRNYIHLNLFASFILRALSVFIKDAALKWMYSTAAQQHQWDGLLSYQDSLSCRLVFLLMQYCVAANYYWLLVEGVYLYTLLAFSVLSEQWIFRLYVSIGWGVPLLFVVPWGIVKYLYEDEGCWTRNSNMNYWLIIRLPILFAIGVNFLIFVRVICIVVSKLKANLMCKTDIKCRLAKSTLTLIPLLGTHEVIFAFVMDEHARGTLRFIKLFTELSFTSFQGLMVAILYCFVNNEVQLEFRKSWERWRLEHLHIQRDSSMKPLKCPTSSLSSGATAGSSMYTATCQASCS
ATXN viability: Viability Counterscreen for Primary qHTS for Inhibitors of ATXN expression; S2 cells (HEK-293 line with an ATXN2-luciferase reporter) viability, CellTiter-Fluor protease fluorescence, 24 h; Potency, µM (highest dose often 56.7 µM), most hits filed as cytotoxic; 400,000 compounds, 0.49% hits; AID 651635, 2014; also: nearly all actives have a fitted effect of over 40% in size
ATXN2 expr inh: Primary qHTS for Inhibitors of ATXN expression. HEK-293 ATXN2-luciferase reporter, luminescence, 24 h. Potency, µM (doses to about 57 µM), hits mostly inhibitors. 360,000 compounds, 0.72% hits; also: nearly all actives have a fitted effect of over 55% in size
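ATXN2-luciferase reporter cells (luciferase flanked by upstream and downstream ATXN2 gene portions) were treated 24 h at 37 °C with compounds at up to 57 uM. SteadyGlo luminescence gave expression; GF-AFC fluorescence gave viability.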
GLP1R inv ag: qHTS of GLP-1 Receptor Inverse Agonists (Inhibition Mode); Potency, µM (series often up to 38.3 µM), actives largely listed as inhibitors; HEK293 GLP-1R CRE-luciferase, luminescence, 24 h; GLP-1R form is constitutively active; 410,000 compounds, 1.6% hits; also: nearly all actives have a fitted effect of over 55% in size
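Stable HEK293 clone (constitutively active GLP-1R + cAMP-response luciferase); 200 cells/uL plated, 12 h pre-culture, compound 24 hr, 37 deg C/5% CO2; detection reagent 12 min RT; luminescence.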
Large screens that a line does not name were inactive. Calls follow the shape of the dose curve; as a rule, active = well fitted curve in the direction sought with a large enough effect; inconclusive = small, poorly fitted or top-dose-only effect, or another doubt; inactive = no such curve, though single readings can be large; an effect the other way counts as inactive or inconclusive.

Cc1ccc(CN2CCc3nnc(C(C)NC(=O)c4cc(F)ccc4F)n3CC2)o1 (stereo not drawn)	none (no result: TGFb inhibitor, HepG2 viability, GLP1R ag, ATXN2 expr inh, GLP1R inv ag)
CC(=O)N1N=C(c2ccccc2)CC1c1ccc(F)cc1 (stereo not drawn)	none (no result: ATXN2 expr inh)
CC1C(=O)C(=O)C=CN1C (stereo not drawn)	none (no result: TGFb inhibitor, HepG2 viability, ATXN viability, ATXN2 expr inh, GLP1R inv ag)
COc1ccc(C(CC(=O)O)c2ccc3c(c2)OCO3)cc1 (stereo not drawn)	none
COC(=O)c1sc2cccc(F)c2c1S(=O)(=O)NCc1ccc(Cl)cc1	none (no result: GLP1R ag)
Cc1ccnc(NC(=O)c2ccc([N+](=O)[O-])s2)c1	TGFb inhibitor 12.6µM
Oc1ccc(/C=C/c2ccc3cccc(O)c3n2)cc1Br	TGFb inhibitor inconclusive, GLP1R inv ag 10µM (no result: ATXN viability)
O=S(=O)(c1ccccc1C(F)(F)F)N1CCN(c2nc(-c3ccccc3)nc3ccccc23)CC1	none (no result: GLP1R ag, ATXN viability, ATXN2 expr inh, GLP1R inv ag)
CCOC(=O)c1c(-c2ccccc2)csc1NC(=O)CSc1nncs1	GLP1R inv ag inconclusive
CCN1CCN(c2ccc(NC(=O)c3cc(S(=O)(=O)N4CCCC4)ccc3Cl)cc2)CC1	GLP1R inv ag inconclusive (no result: ATXN2 expr inh)
COc1ccc(-c2csc(N(CCCN(C)C)C(=O)c3ccc(Br)cc3)n2)cc1	TGFb inhibitor inconclusive, GLP1R inv ag inconclusive
CC1CCN(C(=O)CSc2c3c(nc4ccc(Cl)cc24)CCCC3)CC1	TGFb inhibitor 16µM, GLP1R inv ag inconclusive (no result: GLP1R ag, ATXN viability, ATXN2 expr inh)
C[C@H](CO)N1C[C@H](C)[C@H](CN(C)Cc2ccncc2)Oc2ccc(NC(=O)Nc3ccc(C(F)(F)F)cc3)cc2CC1=O	TGFb inhibitor 12.6µM, ATXN viability 28.2µM, ATXN2 expr inh inconclusive, GLP1R inv ag inconclusive
Cc1c(N=C2NC(=O)/C(=C/c3ccc(O)cc3)S2)c(=O)n(-c2ccccc2)n1C	HepG2 viability 10µM, ATXN viability inconclusive
COc1ccc(OC)c(CCNC(=O)c2cc3cccc4c3n2CC(C)S4)c1 (stereo not drawn)	GLP1R inv ag inconclusive (no result: GLP1R ag, ATXN viability, ATXN2 expr inh)
O=C(NCc1ccc(Cl)cc1)C1CCCN(c2ncnc3onc(-c4ccc(F)cc4)c23)C1 (stereo not drawn)	none (no result: GLP1R ag)
Clc1ccc(C(c2cccs2)N2CCNCC2)cc1 (stereo not drawn)	GLP1R inv ag 4.47µM (no result: ATXN2 expr inh)
Cc1ccc(C(c2sc3nc(-c4ccco4)nn3c2O)N2CCN(Cc3ccccc3)CC2)cc1 (stereo not drawn)	TGFb inhibitor inconclusive (no result: GLP1R ag)
CC1C/C(=C/c2ccccn2)C(=O)/C(=C/c2ccccn2)C1 (stereo not drawn)	TGFb inhibitor 1.26µM, ATXN2 expr inh inconclusive (no result: ATXN viability)
O=C(CSc1nc(Nc2ccccc2)nc(N2CCOCC2)n1)Nc1cccc([N+](=O)[O-])c1	ATXN viability inconclusive, GLP1R inv ag 11.2µM
CCOc1cc(/C=C/c2ccc3cccc([N+](=O)[O-])c3n2)ccc1O	TGFb inhibitor 12.6µM, ATXN viability inconclusive
Cc1cc(C)n(-c2nc3ccccc3nc2N2CCCCCC2)n1	GLP1R inv ag 6.31µM
COC(=O)c1ccc(C)c(NC(=O)CCNC(=O)c2ccc([N+](=O)[O-])cc2)c1	HepG2 viability 4.47µM
C[n+]1cn(/N=C/c2ccccc2)c2ccccc21	none
O=C1OCCN1C(=O)[C@H]1[C@H](c2ccc(F)cc2)C(c2cccc(Cl)c2)=NN1c1ccc(Br)cc1	TGFb inhibitor inconclusive, GLP1R inv ag 8.9µM (no result: ATXN viability)
COCC1CCCN(c2nc(CN3CCN(C(=O)c4ccco4)CC3)nc3ccccc23)C1 (stereo not drawn)	none (no result: TGFb inhibitor, HepG2 viability, GLP1R ag, ATXN2 expr inh, GLP1R inv ag)
COc1ccc(Cn2c(C(=O)O)c(CNCc3cccs3)c3ccc(C)cc32)cc1	TGFb inhibitor inconclusive, ATXN viability 5µM, ATXN2 expr inh inconclusive, GLP1R inv ag inconclusive (no result: GLP1R ag)
COc1ccccc1NC(=O)Nc1nc(C(N)CCc2ccccc2)cs1 (stereo not drawn)	TGFb inhibitor 11µM, HepG2 viability 10µM, ATXN viability inconclusive, ATXN2 expr inh inconclusive, GLP1R inv ag inconclusive
Cc1cc(C(=O)COC(=O)c2ccc[nH]c2=O)c(C)n1-c1ccccc1F	none (no result: ATXN2 expr inh)
CCOC(=O)c1[nH]c2ccc(OC)cc2c1NC(=S)N1CCN(c2cccc(C)c2C)CC1	TGFb inhibitor 18µM, HepG2 viability 10µM, GLP1R inv ag inconclusive
